The source made the active and inactive calls. The calls were made as follows: active = hit-call score of the fitted dose curve at least 0.9, where 1 is the maximum; inactive = score below 0.9.

Read-out in the assay: Interleukin-8 (IL8), CXCL8 (gene 3576)
As to the kind of experiment: BSK_hDFCGF_IL8: BioMAP Diversity Plus: hDFCGF Assay for Interleukin-8 (IL8) Biomarker Activity (AID 2283058). As to conditions: primary human foreskin fibroblasts; actives raise or lower the signal. How it is done:
BSK_hDFCGF is a cell-based, multiplexed-readout assay that uses foreskin fibroblast, a human skin primary cell, with measurements taken at 24 hours after chemical dosing in a 96-well plate.BSK_hDFCGF_IL8 is an assay component measured in the BSK_hDFCGF assay. It measures IL-8 antibody related to regulation of gene expression using ELISA technology.Data from the assay component BSK_hDFCGF_IL8 was analyzed into 1 assay endpoint. This assay endpoint, BSK_hDFCGF_IL8, was analyzed with bidirectional fitting relative to DMSO as the negative control and baseline of activity. Using a type of binding reporter, gain or loss-of-signal activity can be used to understand changes in the signaling as they relate to the gene CXCL8. Furthermore, this assay endpoint can be referred to as a primary readout, because this assay has produced multiple assay endpoints where this one serves a signaling function. To generalize the intended target to other relatable targets, this assay endpoint is annotated to the cytokine intended target family, where the subfamily is interleukins.
The levels of cell surface (or secreted, indicated by the prefix "s") biomarker endpoints were measured by ELISA. Overt cytotoxicity to cells in confluent adherent cultures (all systems other than the BT system) was assessed by measuring total protein levels using sulforhodamine B (SRB) staining in parallel cultures at the time of biomarker measurements, indicated as SRB endpoints. For proliferation assays for adherent cell types, individual cell types are cultured at sub-confluence and relative cell numbers quantified by SRB staining at time points optimized for each system (48 h: 3C and CASM3C systems; 72 h: BT and HDF3CGF systems; 96 h: SAg system). SRB was performed by staining cells with 0.1% SRB after fixation with 10% TCA and reading wells at 560 nm.Viability and proliferation of PBMC (T cells) was quantified by Alamar Blue reduction for the SAg and BT systems. For PBMC viability (referred to as PBMC Cytotoxicity within the assay endpoint names), cells were plated (75,000/well in a 96-well plate) and then chemical samples added for 1 h before addition of activators, SEB and TSST-1 (20 ng/mL final concentration each). Cells were incubated for 90 h. Then, Alamar Blue (20 uL/well) (Invitrogen, Cat DAL1100) was added for 6 h, and the plates were read with a fluorescence microplate reader at 546/580 nm (excitation/emission). For PBMC proliferation, cells were plated and activated as above but incubated for only 16 h prior to addition of Alamar Blue. Plates were read after 6 h.
As to `CCCCCCC(=O)OCC`, the outcome was inactive.

With `CC1(C)CC(N=C=O)CC(C)(CN=C=O)C1` (stereo not given), the outcome was inactive.

For `O=c1[nH]cc(F)c(=O)[nH]1`, the outcome was inactive.

For `COc1ccc(C)cc1N`, the outcome was inactive.

With `CCCCCCCCCCCCCCCCCC(=O)O`, the result was inactive.

`Cc1cc(=O)[nH]c(=S)[nH]1`: the outcome was inactive.

For `CN1CCN(Cc2cc(-c3ccc4[nH]c(=O)oc4c3)co2)[C@@H](c2ccc(F)cc2)C1`, the outcome was inactive.

As for `CCCCCCCCCCCC(=O)OC`, the outcome was inactive.

On to `CCOc1ccc2c(c1)C(C)=CC(C)(C)N2`, for which the outcome was inactive.

Take `CNC(=O)[C@H]1O[C@@H](n2cnc3c(NCc4cc(Cl)ccc4OCc4cc(C)no4)ncnc32)[C@H](O)[C@@H]1N`: the outcome was inactive.

On to `COc1ccc2c(c1)c(CC(=O)O)c(C)n2C(=O)c1ccc(Cl)cc1`, for which the result was inactive.

Take `Cc1c(C(=O)O)c(O)cc2c1C(=O)c1c(O)c([C@@H]3O[C@H](CO)[C@@H](O)[C@H](O)[C@H]3O)c(O)c(O)c1C2=O`: the outcome was inactive.

For `CN[C@H]1CC[C@@H](c2ccc(Cl)c(Cl)c2)c2ccc(S(N)(=O)=O)cc21`, the AC50 is 34.1 µM (active).

On to `O=C(N[C@@H](Cc1ccccc1)[C@@H](O)C(=O)N1C[C@@H](O)[C@@H](O)C1)c1cc2cc(Cl)ccc2[nH]1`, for which the outcome was inactive.

With `Cc1ccc(N(C)C)cc1`, the result was inactive.

`NCCO`: the outcome was inactive.

With `CCCCCCCCCCCCCO`, the concentration at half-maximal activity (AC50) was 29.9 µM (active).

With `COC(=O)c1ccc(O)cc1`, the result was inactive.

Regarding `CC(=O)Oc1ccccc1C(=O)O`, the outcome was inactive.

In the case of `O=C(O)CCCCC(=O)O`, the result was inactive.

For `Cc1oc(-c2ccccc2)nc1CCOc1cccc2c1ccn2CCC(=O)O`, the result was inactive.

As to `CCCCCCCCCCC`, the outcome was inactive.

For `CC1=C(/C=C/C(C)=C/C=C/C(C)=C/CO)C(C)(C)CCC1`, the result was inactive.

Turning to `COc1cc(C=O)ccc1O`, the result was inactive.

Regarding `COc1cc(-c2nc(NC(=O)c3cc4cc(C)cc(C)c4n3CC(=O)O)sc2CCC2CCCCC2)c(OC)cc1Cl`, the AC50 was 2.36 µM (active).

Regarding `Cc1cccc(Nc2cc(Cl)nc(SCC(=O)O)n2)c1C`, the outcome was inactive.

Take `C=CCc1ccc(O)c(OC)c1`: the result was inactive.

In the case of `OC[C@@H](O)[C@@H](O)[C@H](O)[C@H](O)CO`, the outcome was inactive.

Regarding `Cc1ccc(C)c(O)c1C`, the result was inactive.

As for `Cc1ccc2ncccc2c1`, the result was inactive.

Turning to `CC(C)(C)c1cc(O)c(C(C)(C)C)cc1O`, the outcome was inactive.

For `Nc1nc(N)c2nc(CNc3ccc(C(=O)N[C@@H](CCC(=O)O)C(=O)O)cc3)cnc2n1`, the result was inactive.

For the molecule `NS(=O)(=O)c1cc2c(cc1Cl)NCNS2(=O)=O`, the outcome was inactive.

On to `CCCCCCCC=O`, for which the outcome was inactive.

For the molecule `c1cc(-c2ccncc2)ccn1`, the result was inactive.

`O=C(OCCCCCOC(=O)c1ccccc1)c1ccccc1`: the result was inactive.

On to `Clc1cc(Cl)c(Cl)cc1Cl`, for which the outcome was inactive.

Turning to `CC1(C)NC(=O)NC1=O`, the result was inactive.

In the case of `Nc1ccc(S(=O)(=O)c2ccc(N)cc2)cc1`, the result was inactive.

In the case of `CN1CCCC1=O`, the outcome was inactive.
